# Assay results reported in PubChem BioAssay AID1159580 (chemical genetic matrix, 2015).
# Several values for one entry are separate records, joined by “and”; a condition that tells them apart may be missing. Equal entries are not always repeated. The campaign covered roughly 5,500 compounds. About 2,000 (36%) were called active. Inconclusive results (about 18%) are left out. Some of the results follow. A number with no mark means an inactive call. Rule as the data show it: active = normalized growth mostly below about 0.91 (no sharp cut-off); inconclusive = no clear call, values can overlap the other calls; inactive = mostly above about 0.92.
# Experiment: chemical genetic growth profiling, strain panel (AID 1159580);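 also: tested at 20 µM; growth read once vehicle control cultures reached saturation at 30 °C; 1 = growth at the plate median or of vehicle wells; lower values mean less growth of the strain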
# Settings: S. cerevisiae deletion strains, growth OD
structure (smiles),measurement,setting,value
CN(C)CCC=C1c2ccccc2C=Cc2ccccc21,normalized growth,"locus YAL013W, strain DEP1, active compounds read low",0.995
same,normalized growth,"locus YAL021C, strain ccr4, active compounds read low",0.893 (active)
same,normalized growth,"locus YAL026C, strain drs2, active compounds read low",0.901 (active)
same,normalized growth,"locus YAL030W, strain snc1, active compounds read low",0.982
same,normalized growth,"locus YAL040C, strain CLN3, active compounds read low",1.07
same,normalized growth,"locus YBL061C, strain skt5, active compounds read low",0.995
same,normalized growth,"locus YBR009C, strain hhf1, active compounds read low",0.99
same,normalized growth,"locus YBR021W, strain FUR4, active compounds read low",0.958
same,normalized growth,"locus YBR023C, strain chs3, active compounds read low",0.978
same,normalized growth,"locus YBR171W, strain sec66, active compounds read low",1
same,normalized growth,"locus YBR229C, strain ROT2, active compounds read low",0.995
same,normalized growth,"locus YBR231C, strain swc5, active compounds read low",0.997
same,normalized growth,"locus YBR279W, strain paf1, active compounds read low",0.979
same,normalized growth,"locus YCL011C, strain gbp2, active compounds read low",0.984
same,normalized growth,"locus YCL016C, strain dcc1, active compounds read low",0.954
same,normalized growth,"locus YCL029C, strain bik1, active compounds read low",1
same,normalized growth,"locus YCL061C, strain MRC1 (second series), active compounds read low",0.999
same,normalized growth,"locus YCL061C, strain MRC1, active compounds read low",0.992
same,normalized growth,"locus YCL069W, strain vba3, active compounds read low",0.993
same,normalized growth,"locus YCR088W, strain abp1, active compounds read low",0.998
same,normalized growth,"locus YDL005C, strain med2, active compounds read low",0.991
same,normalized growth,"locus YDL035C, strain GPR1, active compounds read low",0.954
same,normalized growth,"locus YDL040C, strain nat1, active compounds read low",0.967
same,normalized growth,"locus YDL074C, strain BRE1, active compounds read low",0.956
same,normalized growth,"locus YDL101C, strain DUN1, active compounds read low",1.02
same,normalized growth,"locus YDL134C, strain PPH21, active compounds read low",0.996
same,normalized growth,"locus YDL185W, strain tfp1, active compounds read low",0.949
same,normalized growth,"locus YDL192W, strain arf1, active compounds read low",0.988
same,normalized growth,"locus YDR001C, strain nth1, active compounds read low",0.983
same,normalized growth,"locus YDR069C, strain doa4, active compounds read low",0.918
same,normalized growth,"locus YDR101C, strain arx1, active compounds read low",1.05
same,normalized growth,"locus YDR137W, strain rgp1, active compounds read low",1.18 [resistant] (active)
same,normalized growth,"locus YDR150W, strain NUM1, active compounds read low",0.987
same,normalized growth,"locus YDR159W, strain sac3, active compounds read low",1
same,normalized growth,"locus YDR162C, strain NBP2, active compounds read low",0.95
same,normalized growth,"locus YDR195W, strain ref2",1.05
same,normalized growth,"locus YDR297W, strain sur2, active compounds read low",0.971
same,normalized growth,"locus YDR318W, strain mcm21, active compounds read low",0.982
same,normalized growth,"locus YDR334W, strain swr1, active compounds read low",0.958
same,normalized growth,"locus YDR335W, strain msn5, active compounds read low",0.969
same,normalized growth,"locus YDR388W, active compounds read low",0.959
same,normalized growth,"locus YDR392W, strain spt3, active compounds read low",0.988
same,normalized growth,"locus YDR502C, strain sam2, active compounds read low",0.996
same,normalized growth,"locus YEL003W, strain gim4, active compounds read low",0.987
same,normalized growth,"locus YEL037C, strain rad23, active compounds read low",1
same,normalized growth,"locus YEL061C, strain CIN8 (second series), active compounds read low",0.982
same,normalized growth,"locus YEL061C, strain CIN8, active compounds read low",0.99
same,normalized growth,"locus YER002W, strain NOP16, active compounds read low",1.04
same,normalized growth,"locus YER015W, strain faa2, active compounds read low",0.969
same,normalized growth,"locus YER016W, strain bim1, active compounds read low",0.998
same,normalized growth,"locus YER110C, active compounds read low",0.984
same,normalized growth,"locus YER111C, strain swi4, active compounds read low",0.993
same,normalized growth,"locus YER155C, strain BEM2 (second series), active compounds read low",0.967
same,normalized growth,"locus YER155C, strain BEM2, active compounds read low",1.02
same,normalized growth,"locus YER167W, strain BCK2, active compounds read low",0.999
same,normalized growth,"locus YFR010W, strain ubp6, active compounds read low",0.95
same,normalized growth,"locus YGL078C, strain dbp3, active compounds read low",0.985
same,normalized growth,"locus YGL086W, strain mad1, active compounds read low",1.01
same,normalized growth,"locus YGL167C, strain pmr1, active compounds read low",0.976
same,normalized growth,"locus YGL173C, strain kem1, active compounds read low",1
same,normalized growth,"locus YGL227W, strain vid30, active compounds read low",0.97
same,normalized growth,"locus YGL240W, strain doc1, active compounds read low",1.02
same,normalized growth,"locus YGL248W, strain PDE1, active compounds read low",0.998
same,normalized growth,"locus YGL253W, strain hxk2, active compounds read low",0.988
same,normalized growth,"locus YGR135W, strain pre9, active compounds read low",0.919
same,normalized growth,"locus YGR252W, strain gcn5, active compounds read low",0.904
same,normalized growth,"locus YHR013C, strain ard1, active compounds read low",0.945
same,normalized growth,"locus YHR027C, strain rpn1, active compounds read low",0.953
same,normalized growth,"locus YHR030C, strain SLT2, active compounds read low",0.983 and 1.01
same,normalized growth,"locus YHR079C, strain IRE1 (second series), active compounds read low",0.984
same,normalized growth,"locus YHR079C, strain IRE1, active compounds read low",1.02
same,normalized growth,"locus YHR094C, strain hxt1, active compounds read low",0.99
same,normalized growth,"locus YHR129C, strain ARP1, active compounds read low",0.993
same,normalized growth,"locus YHR142W, strain chs7, active compounds read low",0.959
same,normalized growth,"locus YHR200W, strain rpn10, active compounds read low",0.998
same,normalized growth,"locus YIL066C, strain RNR3, active compounds read low",0.974
same,normalized growth,"locus YIL073C, strain SPO22, active compounds read low",0.94
same,normalized growth,"locus YIL125W, strain kgd1, active compounds read low",1.02
same,normalized growth,"locus YIR030C, strain dcg1, active compounds read low",0.988
same,normalized growth,"locus YJL092W, strain hpr5, active compounds read low",0.98
same,normalized growth,"locus YJL095W, strain BCK1 (second series), active compounds read low",0.98
same,normalized growth,"locus YJL095W, strain BCK1, active compounds read low",0.903 and 1.02
same,normalized growth,"locus YJL115W, strain asf1, active compounds read low",0.951
same,normalized growth,"locus YJL129C, strain trk1, active compounds read low",1.01
same,normalized growth,"locus YJL134W, strain LCB3, active compounds read low",0.988
same,normalized growth,"locus YJL154C, strain vps35, active compounds read low",0.979
same,normalized growth,"locus YJL164C, strain tpk1, active compounds read low",0.998
same,normalized growth,"locus YJL166W, strain qcr8, active compounds read low",0.996
same,normalized growth,"locus YJL187C, strain SWE1 (second series), active compounds read low",1.01
same,normalized growth,"locus YJR043C, strain POL32, active compounds read low",1.04
same,normalized growth,"locus YJR066W, strain TOR1, active compounds read low",0.956
same,normalized growth,"locus YJR075W, strain HOC1, active compounds read low",0.982
